Assay [1] deals with Luciferin 4-monooxygenase (Photinus pyralis) (UniProt P08659). In words: qHTS assay to identify small molecule inhibitors of firefly luciferase (AID 1224835). Note: nearly all actives have a fitted effect of over 25% in size. Note: potency is the fitted concentration of half-maximal effect. In a few lines: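 Inhibition of purified Photinus luciferase is measured by luminescence. Substrate levels (D-luciferin, ATP) sit at their KM values. Each compound is tested in a concentration series.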
In general terms: Quantitative high-throughput screening tests each substance at several concentrations.

The nature of assay [2]: qHTS assay to identify small molecule agonists of the constitutive androstane receptor (CAR) signaling pathway - cell viability counter screen (AID 1224836). Note: nearly all actives have a fitted effect of over 45% in size. Note: potency is the fitted concentration of half-maximal effect. The essentials:
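Counter screen multiplexed with the CAR reporter readout: HepG2 cells co-transfected with hCAR and the CYP2B6-2.2kb construct receive a 15-concentration compound series and 0.75 uM PK11195 (final), then CellTiter-Fluor fluorescence is read after 23 h.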

A short description of assay [3]: qHTS assay to identify small molecule antagonists of the constitutive androstane receptor (CAR) signaling pathway - cell viability counter screen (AID 1224837). Note: nearly all actives have a fitted effect of over 45% in size. Note: potency is the fitted concentration of half-maximal effect. The essentials: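 Cytotoxicity counter-screen: CellTiter-Fluor fluorescence after 23 h compound exposure (15-point qHTS) in double-stable HepG2-CYP2B6-hCAR cells, with 50 nM CITCO added.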
In assay [4] the target is Nuclear receptor subfamily 1 group I member 3 (Homo sapiens) (UniProt Q14994). In words: qHTS assay to identify small molecule antagonists of the constitutive androstane receptor (CAR) signaling pathway (AID 1224838).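 Note: HepG2 cells stably expressing hCAR with CYP2B6 luciferase reporter stimulated by CITCO; nearly all actives have a fitted effect of over 40% in size.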 Note: potency is the fitted concentration of half-maximal effect. In a few lines:
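Antagonism measured as luciferase signal (ONE-Glo, 30 min, room temperature) in CAR-stimulated cells: HepG2-CYP2B6-hCAR double-stable line exposed 24 hr at 37 C to compound in a 15-point series plus 50 nM CITCO.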

Assay [5] shares this target. In words: qHTS assay to identify small molecule agonists of the constitutive androstane receptor (CAR) signaling pathway (AID 1224839). Note: nearly all actives have a fitted effect of over 15% in size. Note: potency is the fitted concentration of half-maximal effect. The essentials: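 A 15-concentration quantitative screen uses HepG2 cells co-transfected stably with human CAR and CYP2B6-2.2kb reporter. Treatment lasts 24 h with 0.75 uM PK11195 final present; ONE-Glo luminescence is the signal.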

Assay [6] can be described thus: qHTS assay to identify small molecule antagonists of the estrogen related receptor signaling pathway with the pleiotropic PPARgamma coactivator (PGC) from Tox21 10K library (AID 1224841; call rule not given here; note: actives are mostly falling curves and most rising ones were filed inactive; nearly all actives have a fitted effect of over 50% in size; note: potency is the fitted concentration of half-maximal effect). In a few lines:
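Luminescence (One-Glo, 30 min at room temperature) after 18 h compound treatment at 37 C of PGC/ERR reporter cells plated at 2,000 cells/well and settled 6 h beforehand.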

Assay [7] is described as follows: qHTS assay to identify small molecule agonists of the estrogen related receptor signaling pathway with the pleiotropic PPARgamma coactivator (PGC) from Tox21 10K library (AID 1224842). Note: nearly all actives have a fitted effect of over 15% in size. The essentials:
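Luminescence from One-Glo (30 min, room temperature) measured after PGC/ERR cells had 18 h at 37 C with pinned compound (23 nL in DMSO). Cells had been seeded at 2,000 per well and pre-incubated 6 h.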

Assay [8] in a line: qHTS assay to identify small molecule agonists of the hypoxia (HIF-1) signaling pathway - cell viability counter screen (AID 1224844; calls by dose curve; note: nearly all actives have a fitted effect of over 50% in size; note: potency is the fitted concentration of half-maximal effect). The essentials:
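Cytotoxicity measured by CellTiter-Glo ATP luminescence in the wells also read for beta-lactamase signal. Cells were HRE-bla ME-180 (2,000/well, 0.5% dialyzed FBS), exposed to compounds for 17 h at 37C.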

Assay [9] in a line: qHTS assay to identify small molecule agonists of H2AX (AID 1224845; active = well fitted activation curve with a large enough effect in the signal ratio in the repeat runs, not every such curve was filed as active; the % refers to the signal ratio). The essentials: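 Phospho-H2AX Ser139 measured by HTRF (ex 320 nm; em 665 and 620 nm) after 24 hr antibody incubation. Compounds, 15 concentrations, 0.76% DMSO, were applied to CHO-K1 cells for 3hr at 37C before lysis.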
Assay [10] can be described thus: qHTS assay to identify small molecule agonists of H2AX - cell viability counter screen (AID 1224847; calls by dose curve; note: nearly all actives have a fitted effect of over 30% in size; note: potency is the fitted concentration of half-maximal effect). The essentials: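 We seed wild-type CHO-K1 cells overnight, treat them for 3 hr at 37C with compounds in 15-concentration series, and quantify remaining viability by CellTiter-Glo luminescence.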
A short description of assay [11]: qHTS assay to identify small molecule antagonists of the estrogen related receptor (ERR) signaling pathway from Tox21 library (AID 1224848). Note: nearly all actives have a fitted effect of over 50% in size. Note: potency is the fitted concentration of half-maximal effect. In a few lines: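 Luciferase luminescence (ONE-Glo, 30 min room temperature) was the read-out. Cells of the NTP-supplied ERR line, 2,000 per well, were given 6 h at 37 C before compound addition in DMSO and 18 h exposure at 37 C.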

Assay [12] can be described thus: qHTS assay to identify small molecule agonists of the estrogen related receptor (ERR) signaling pathway from Tox21 library (AID 1224849; calls by dose curve; note: nearly all actives have a fitted effect of over 15% in size). Conditions: ERR reporter cell line, ONE-Glo luciferase, 18 h; at 92.4 µM (top of the series) unless noted. The essentials: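 Luminescent agonist read-out (One-Glo, 30-minute room-temperature incubation) following 18-hour compound treatment at 37 C of the ERR cell line, which had been plated 6 hours before dosing.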

Assay [13] can be described thus: qHTS RealTime-Glo MT Cell Viability Assay in HepG2 cells - 24 hour (AID 1224867). Note: nearly all actives have a fitted effect of over 50% in size. Note: potency is the fitted concentration of half-maximal effect. In a few lines: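 Real-time, nonlytic viability: 600 HepG2 cells/well mixed with NanoLuc enzyme plus prosubstrate; 5 h settle, compound (DMSO) added by pintool; luminescence monitored over 40 h at 37 C.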
A short description of assay [14]: qHTS RealTime-Glo MT Cell Viability Assay in HEK293 cells - 32 hour (AID 1224868). Note: nearly all actives have a fitted effect of over 50% in size. Note: potency is the fitted concentration of half-maximal effect. In a few lines:
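Cells + reagent dispensed (600 cells/well, HEK293) → 5 h at 37 C/5% CO2 → 23 nL compound in DMSO pinned → 40 h at 37 C → luminescence read at 0, 8, 16, 24, 32, 40 h.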

Assay [15] in a line: A CellTox Green Cytotoxicity Assay to monitor cytotoxicity in HEK293 cells - 0 hour (AID 1224869). Note: nearly all actives have a fitted effect of over 50% in size. The essentials:
(§1)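 Fluorescence from a DNA-binding dye excluded by viable cells was measured repeatedly in the same HEK293 wells (600 cells/well) during continuous compound exposure at 37 C. Each assay gives one read point: 0, 8, 16, 24, 32 or 40 h.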

Assay [16] is described as follows: qHTS RealTime-Glo MT Cell Viability Assay in HepG2 cells - 40 hour (AID 1224870). Note: nearly all actives have a fitted effect of over 50% in size. Note: potency is the fitted concentration of half-maximal effect. The essentials:
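Real-time viability: cells seeded at 600 per well together with NanoLuc and cell-permeant prosubstrate, compounds added after 5 h incubation. Luminescence tracked at 0, 8, 16, 24, 32 and 40 h of exposure.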

The nature of assay [17]: A CellTox Green Cytotoxicity Assay to monitor cytotoxicity in HEK293 cells - 40 hour (AID 1224871). Note: nearly all actives have a fitted effect of over 45% in size. Note: potency is the fitted concentration of half-maximal effect. In a few lines: as §1
Assay [18] addresses Thyrotropin receptor (Homo sapiens) (UniProt P16473). In words: qHTS assay to identify small molecule agonists of the thyroid stimulating hormone receptor (TSHR) signaling pathway (AID 1224843; calls by dose curve; note: nearly all actives have a fitted effect of over 45% in size; note: potency is the fitted concentration of half-maximal effect). The essentials:
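Agonist activity read as cAMP rise via d2/cryptate HTRF competition, 1 h room-temperature detection, in HEK293 cells expressing TSHR. Fifteen-point titrations, each run in triplicate, with a 30 min room-temperature incubation beforehand.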

A short description of assay [19]: qHTS assay to identify small molecule agonists of the hypoxia (HIF-1) signaling pathway (AID 1224846; active = well fitted activation curve with a large enough effect in the signal ratio in the repeat runs, not every such curve was filed as active; the % refers to the signal ratio). The essentials: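 Compounds added to ME-180 cells carrying hypoxia-response-element beta-lactamase reporter (0.5% dialyzed FBS, 5 h preplating), 17 h at 37C; agonist activity detected by CCF4-AM B/G FRET read-out.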

This is an account of results in PubChem BioAssay (Tox21).

Unmarked numbers belong to inactive results. Inconclusive results are not listed. Calls of active or inactive are those of the source. Unless noted, calls come from the whole dose curve; as a rule, active = well fitted curve in the direction sought with a large enough effect in the repeat runs; inconclusive = weak or mixed curves; inactive = no such curve, though single readings can be large; an effect the other way counts as inactive or inconclusive.
% is set by controls: 0 for no effect and ±100 for the full control effect.

Luciferin 4-monooxygenase (Photinus pyralis), sequence (P08659 whole entry, looked up): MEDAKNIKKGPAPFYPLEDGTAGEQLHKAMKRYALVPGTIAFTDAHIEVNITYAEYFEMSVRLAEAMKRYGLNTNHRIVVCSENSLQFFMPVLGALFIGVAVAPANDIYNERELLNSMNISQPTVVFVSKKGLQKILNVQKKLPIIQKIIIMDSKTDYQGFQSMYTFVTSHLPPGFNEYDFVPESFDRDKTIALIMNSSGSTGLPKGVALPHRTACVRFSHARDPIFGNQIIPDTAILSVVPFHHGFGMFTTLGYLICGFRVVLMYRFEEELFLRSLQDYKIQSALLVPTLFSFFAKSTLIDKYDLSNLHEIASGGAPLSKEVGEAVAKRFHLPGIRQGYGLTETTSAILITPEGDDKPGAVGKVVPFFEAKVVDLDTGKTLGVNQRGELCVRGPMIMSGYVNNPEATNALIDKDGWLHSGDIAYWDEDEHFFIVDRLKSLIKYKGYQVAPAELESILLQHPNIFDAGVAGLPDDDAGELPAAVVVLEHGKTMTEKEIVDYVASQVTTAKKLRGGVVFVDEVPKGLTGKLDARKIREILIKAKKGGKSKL
Nuclear receptor subfamily 1 group I member 3 (Homo sapiens), sequence (Q14994 whole entry, looked up): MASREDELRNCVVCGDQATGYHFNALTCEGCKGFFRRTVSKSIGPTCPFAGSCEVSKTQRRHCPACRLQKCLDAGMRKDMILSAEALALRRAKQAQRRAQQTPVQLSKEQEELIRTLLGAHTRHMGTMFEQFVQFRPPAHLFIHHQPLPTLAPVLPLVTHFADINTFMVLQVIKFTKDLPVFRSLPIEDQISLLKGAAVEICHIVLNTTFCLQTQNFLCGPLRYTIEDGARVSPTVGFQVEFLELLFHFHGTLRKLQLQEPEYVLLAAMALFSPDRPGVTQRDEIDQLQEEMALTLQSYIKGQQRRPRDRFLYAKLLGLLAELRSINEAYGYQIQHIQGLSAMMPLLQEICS
Thyrotropin receptor (Homo sapiens), sequence (P16473 whole entry, looked up): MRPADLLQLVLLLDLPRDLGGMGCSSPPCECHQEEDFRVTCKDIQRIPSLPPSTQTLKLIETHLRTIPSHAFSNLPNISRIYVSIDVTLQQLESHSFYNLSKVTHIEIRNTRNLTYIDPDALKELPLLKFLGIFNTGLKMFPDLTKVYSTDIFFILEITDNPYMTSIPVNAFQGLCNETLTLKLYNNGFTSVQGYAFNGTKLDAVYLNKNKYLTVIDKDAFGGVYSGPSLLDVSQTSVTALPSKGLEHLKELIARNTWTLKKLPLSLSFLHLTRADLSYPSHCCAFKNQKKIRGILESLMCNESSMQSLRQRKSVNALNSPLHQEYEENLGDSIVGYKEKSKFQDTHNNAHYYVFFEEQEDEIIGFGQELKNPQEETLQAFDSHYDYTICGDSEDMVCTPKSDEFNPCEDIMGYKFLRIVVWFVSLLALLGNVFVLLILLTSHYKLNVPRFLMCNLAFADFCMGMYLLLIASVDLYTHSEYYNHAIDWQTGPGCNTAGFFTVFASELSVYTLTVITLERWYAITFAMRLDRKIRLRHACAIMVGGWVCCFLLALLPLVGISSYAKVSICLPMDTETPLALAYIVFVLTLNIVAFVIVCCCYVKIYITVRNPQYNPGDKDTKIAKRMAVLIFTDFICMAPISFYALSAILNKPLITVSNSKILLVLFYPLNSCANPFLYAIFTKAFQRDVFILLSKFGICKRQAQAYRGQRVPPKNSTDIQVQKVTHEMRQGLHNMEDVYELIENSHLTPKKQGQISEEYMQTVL

Consider `CCN(CC)CCNc1ccc(CO)c2sc3ccccc3c(=O)c12`, for which the Potency result in assay [1], in assay [5], in assay [7], in assay [9], in assay [10] and in assay [15] was “inactive” in each case. For the same compound, the Potency in assay [2] was 7.5 µM (active); in [3], 7.5 µM (active); in assay [4], 2.66 µM (active); in [6] it was 8.41 µM (active); in assay [8], 26.8 µM (active); in assay [11], 13.3 µM (active). Also, the Potency in assay [13] is 23.9 µM (active); in [14], 16.9 µM (active); in [16] it was 21.3 µM (active); in assay [17], 23.9 µM (active). Moreover, the activity change, positive = activation in assay [12] was -56.6% [at 42.5 µM].
Turning to `CCCCCCCC(OC)OC`, the Potency result in assay [1], in [2], in [3], in assay [4], in assay [5] and in [18] was “inactive” in each case. Also, the Potency result in [8], in [9], in assay [10], in [13], in [14] and in [15] was “inactive” each time. Further, the Potency entry in [17] is “inactive”. For the same compound, the result in assay [19] was inactive.
`CCCC(=O)OCC(COC(=O)CCC)OC(=O)CCC`: the Potency entry in assay [1], in assay [2], in [3], in assay [4], in [5] and in [6] was “inactive” in each case. The Potency entry in assay [7], in assay [8], in assay [9], in assay [10], in [11] and in assay [13] was “inactive” in each case. Further, the Potency result in assay [14], in [15] and in assay [17] was “inactive” throughout. Further, in assay [19], the result was inactive. Moreover, the activity change, positive = activation in [12] was -2.08%.
Turning to `C[C@]12CC[C@H]3C(=CCc4cc(O)ccc43)[C@@H]1CCC2=O`, the Potency in [1] was 35.6 µM (active); in [5], 27.3 µM (active); in assay [8], 38.9 µM (active); in assay [10] it was 101 µM (active); in assay [11], 61.1 µM (active); in [14] it was 49 µM (active). For the same compound, the Potency result in assay [2], in assay [3], in assay [4], in assay [6], in assay [9] and in assay [15] was “inactive” each time. Besides, in assay [17], the Potency entry was “inactive”. In assay [19], the call was inactive. Also, the activity change, positive = activation in [12] is -51.5%.
As for `O=C1OC(OC(=O)c2cccnc2Nc2cccc(C(F)(F)F)c2)c2ccccc21` (stereo not drawn), the Potency result in assay [1], in [2], in assay [3], in assay [4], in [5] and in assay [6] was “inactive” in each case. For the same compound, the Potency entry in [7], in assay [18], in [8], in [10], in assay [11] and in assay [13] was “inactive” in each case. For the same compound, the Potency entry in assay [14], in [15], in assay [16] and in assay [17] was “inactive” in each case. Further, the activity change, positive = activation in assay [12] was -0.557% [at 42.5 µM].
Turning to `O=C1C=CC(=O)N1c1ccccc1`, the Potency is 22.4 µM (active) in assay [1]; 54.5 µM (active) in [2]; 27.3 µM (active) in assay [3]; 27.3 µM (active) in [4]; 54.5 µM (active) in [6]; 21.9 µM (active) in assay [8]. Further, the Potency is 45 µM (active) in [10]; 54.5 µM (active) in [11]; 13.8 µM (active) in assay [13]; 11 µM (active) in assay [14]; 11 µM (active) in assay [16]; 11 µM (active) in [17]. Also, the Potency entry in [5], in assay [7] and in [15] was “inactive” each time. Further, the activity change, positive = activation in [12] was -78.1%.
`CC(C)=CCCC(C)CCOC(=O)C(C)C` (stereo not drawn): the Potency result in assay [1], in [2], in assay [3], in assay [4], in assay [5] and in assay [18] was “inactive” each time. In addition, the Potency entry in [8], in [9], in assay [10], in assay [13], in [14] and in assay [16] was “inactive” each time. Further, the Potency entry in assay [17] is “inactive”. The compound was classed as inactive in [19].
`C=C1C(C)(C)[C@@]2(Cl)C(Cl)[C@]1(Cl)C(Cl)(Cl)C2(Cl)Cl` (stereo partly drawn): the Potency entry in [1], in assay [2], in [3], in assay [4], in assay [15] and in assay [16] was “inactive” in each case. Besides, the Potency in assay [5] is 21.3 µM (active); in assay [6], 53.5 µM (active); in assay [18] it was 13.4 µM (active); in [8] it was 48.1 µM (active); in assay [10], 111 µM (active); in assay [11], 60 µM (active). Also, in [12], the activity change, positive = activation is -68%.
For `Cc1ccc(-n2[nH]c(C)c(N=Nc3cccc(-c4cccc(C(=O)O)c4)c3O)c2=O)cc1C`, the Potency in assay [1] is 38.9 µM (active); in assay [8] it was 6.74 µM (active); in [14], 23.9 µM (active). Also, the Potency result in assay [2], in assay [3], in [4], in assay [5], in [18] and in assay [16] was “inactive” in each case. Further, in assay [17], the Potency result is “inactive”.
